# Data as given in PMC7862700, “An all-to-all approach to the identification of sequence-specific readers for epigenetic DNA modifications on cytosine”.
# How the values were obtained:
# Experiment in all cases: DAPPL (digital affinity profiling via proximity ligation, sequencing); 10 mM Tris-HCl pH 7.5, 50 mM NaCl, 1 mM DTT, 4% glycerol, room temperature, 30 min; GST-TFs on glutathione beads, 16-mer random dsDNA library, 0.1% formaldehyde crosslink after washing; high values mean tight binding
# Conditions in all cases: protein: recombinant; tags: N-terminal GST; dsDNA, one strand shown
# FLI1 = target: T1, FLI1 (Homo sapiens, UniProt Q01543 1-452)
# T1 sequence: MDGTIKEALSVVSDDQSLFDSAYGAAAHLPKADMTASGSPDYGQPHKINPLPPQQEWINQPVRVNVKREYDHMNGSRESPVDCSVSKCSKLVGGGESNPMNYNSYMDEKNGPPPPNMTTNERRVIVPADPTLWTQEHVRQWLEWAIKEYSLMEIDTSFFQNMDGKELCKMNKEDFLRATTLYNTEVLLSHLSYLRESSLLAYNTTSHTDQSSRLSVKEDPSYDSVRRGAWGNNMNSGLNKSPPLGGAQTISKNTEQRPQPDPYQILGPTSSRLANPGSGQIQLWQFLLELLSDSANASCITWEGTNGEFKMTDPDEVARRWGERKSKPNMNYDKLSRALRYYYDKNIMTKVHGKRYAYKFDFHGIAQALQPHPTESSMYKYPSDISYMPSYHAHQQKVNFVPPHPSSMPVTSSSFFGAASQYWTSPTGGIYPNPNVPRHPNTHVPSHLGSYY
# How it was run: (§1)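 Pools were built from human transcription factors expressed in yeast as GST fusions, captured on glutathione beads and DNA-barcoded, along with a tag-only sample. Incubation with 200 nmole of a 16-mer random double-stranded DNA library lasted 30 min at room temperature in Tris/NaCl/DTT/glycerol buffer, and was followed by washing, 0.1% formaldehyde crosslinking, proximity ligation, PCR amplification and Illumina NextSeq500 sequencing. Binding signal is the quotient of each hexamer's read frequency for a factor and its frequency for the tag-only sample.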
# ELK1 = target: T2, ELK1 (Homo sapiens, UniProt P19419 1-428)
# T2 sequence: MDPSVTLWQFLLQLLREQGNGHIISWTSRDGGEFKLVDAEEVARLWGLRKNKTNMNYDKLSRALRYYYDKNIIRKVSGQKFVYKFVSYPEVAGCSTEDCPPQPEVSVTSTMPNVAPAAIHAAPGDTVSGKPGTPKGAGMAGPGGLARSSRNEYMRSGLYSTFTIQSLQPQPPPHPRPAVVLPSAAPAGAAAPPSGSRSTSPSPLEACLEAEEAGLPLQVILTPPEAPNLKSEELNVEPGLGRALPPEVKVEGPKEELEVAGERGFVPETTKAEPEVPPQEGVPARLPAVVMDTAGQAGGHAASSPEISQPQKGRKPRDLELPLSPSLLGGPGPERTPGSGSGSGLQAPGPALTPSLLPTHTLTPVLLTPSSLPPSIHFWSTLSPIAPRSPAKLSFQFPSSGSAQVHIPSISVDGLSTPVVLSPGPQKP
# How it was run: as §1
# GABPA = target: T3, GABPA (Homo sapiens, UniProt Q06546 1-454)
# T3 sequence: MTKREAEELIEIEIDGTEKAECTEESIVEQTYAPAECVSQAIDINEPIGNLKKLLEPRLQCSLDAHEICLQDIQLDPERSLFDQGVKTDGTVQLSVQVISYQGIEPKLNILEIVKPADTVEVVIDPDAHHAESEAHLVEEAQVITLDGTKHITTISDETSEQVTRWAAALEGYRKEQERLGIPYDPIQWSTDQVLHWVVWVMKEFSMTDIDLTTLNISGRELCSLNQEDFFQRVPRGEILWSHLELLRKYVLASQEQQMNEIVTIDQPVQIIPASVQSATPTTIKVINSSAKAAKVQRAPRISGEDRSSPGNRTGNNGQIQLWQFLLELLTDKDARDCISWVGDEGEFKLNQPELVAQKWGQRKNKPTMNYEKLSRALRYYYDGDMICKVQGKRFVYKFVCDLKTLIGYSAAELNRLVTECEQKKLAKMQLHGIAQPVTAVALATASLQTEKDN
# How it was run: as §1
# ERG = target: T4, ERG (Homo sapiens, UniProt P11308 1-479)
# T4 sequence: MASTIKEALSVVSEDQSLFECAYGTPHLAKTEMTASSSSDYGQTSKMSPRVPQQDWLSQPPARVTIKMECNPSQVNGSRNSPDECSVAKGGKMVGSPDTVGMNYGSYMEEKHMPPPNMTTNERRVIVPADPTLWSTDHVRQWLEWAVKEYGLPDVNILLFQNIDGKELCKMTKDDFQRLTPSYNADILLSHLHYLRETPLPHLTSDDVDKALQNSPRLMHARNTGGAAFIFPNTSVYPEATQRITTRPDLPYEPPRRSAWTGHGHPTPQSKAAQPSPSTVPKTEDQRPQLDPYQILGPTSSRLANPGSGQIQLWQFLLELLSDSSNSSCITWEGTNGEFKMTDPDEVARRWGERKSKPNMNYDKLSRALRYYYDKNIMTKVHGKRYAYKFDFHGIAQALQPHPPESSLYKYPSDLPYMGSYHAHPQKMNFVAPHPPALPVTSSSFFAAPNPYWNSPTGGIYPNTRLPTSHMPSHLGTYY
# How it was run: as §1
# ELF1 = ELF1 (Homo sapiens, UniProt P32519 1-619)
# Sequence of ELF1 (P32519 whole entry): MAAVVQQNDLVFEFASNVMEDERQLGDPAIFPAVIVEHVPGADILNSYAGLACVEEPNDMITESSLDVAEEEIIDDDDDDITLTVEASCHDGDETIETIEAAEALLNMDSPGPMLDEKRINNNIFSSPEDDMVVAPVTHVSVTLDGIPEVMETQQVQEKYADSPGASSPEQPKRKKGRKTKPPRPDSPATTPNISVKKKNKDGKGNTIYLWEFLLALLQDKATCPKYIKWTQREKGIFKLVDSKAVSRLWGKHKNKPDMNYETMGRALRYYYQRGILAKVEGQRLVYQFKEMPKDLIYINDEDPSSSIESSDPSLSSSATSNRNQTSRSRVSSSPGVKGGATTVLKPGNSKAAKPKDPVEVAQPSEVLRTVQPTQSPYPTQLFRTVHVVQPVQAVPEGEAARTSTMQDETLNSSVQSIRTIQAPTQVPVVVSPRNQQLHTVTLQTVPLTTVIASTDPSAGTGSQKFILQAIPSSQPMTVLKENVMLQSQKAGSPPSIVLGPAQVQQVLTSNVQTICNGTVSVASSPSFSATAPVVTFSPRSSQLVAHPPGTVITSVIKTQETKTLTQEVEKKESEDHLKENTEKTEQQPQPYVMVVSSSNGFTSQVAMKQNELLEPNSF
# How it was run: as §1
# EHF = target: T5, EHF (Homo sapiens, UniProt Q9NZC4 1-300)
# T5 sequence: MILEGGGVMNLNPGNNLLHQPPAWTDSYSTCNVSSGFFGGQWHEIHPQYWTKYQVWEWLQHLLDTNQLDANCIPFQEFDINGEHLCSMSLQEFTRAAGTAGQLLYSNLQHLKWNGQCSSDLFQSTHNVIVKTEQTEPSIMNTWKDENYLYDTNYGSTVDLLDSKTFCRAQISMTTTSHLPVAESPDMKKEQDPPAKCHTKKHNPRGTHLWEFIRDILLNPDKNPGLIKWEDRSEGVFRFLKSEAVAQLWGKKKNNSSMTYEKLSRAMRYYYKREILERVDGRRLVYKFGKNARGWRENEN
# How it was run: as §1
# SPI1 = SPI1 (Homo sapiens, UniProt P17947 1-270)
# How it was run: as §1
# SPIB = SPIB (Homo sapiens, UniProt Q01892 1-262)
# Sequence of SPIB (Q01892 whole entry): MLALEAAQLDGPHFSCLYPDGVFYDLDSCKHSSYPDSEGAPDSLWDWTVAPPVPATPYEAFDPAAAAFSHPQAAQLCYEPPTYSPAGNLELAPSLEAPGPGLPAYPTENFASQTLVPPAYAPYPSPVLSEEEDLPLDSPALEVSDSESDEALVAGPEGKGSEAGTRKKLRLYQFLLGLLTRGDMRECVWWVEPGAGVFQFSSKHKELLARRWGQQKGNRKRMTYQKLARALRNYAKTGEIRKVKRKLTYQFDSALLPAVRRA
# How it was run: as §1
# ELK3 = target: T6, ELK3 (Homo sapiens, UniProt P41970 1-407)
# T6 sequence: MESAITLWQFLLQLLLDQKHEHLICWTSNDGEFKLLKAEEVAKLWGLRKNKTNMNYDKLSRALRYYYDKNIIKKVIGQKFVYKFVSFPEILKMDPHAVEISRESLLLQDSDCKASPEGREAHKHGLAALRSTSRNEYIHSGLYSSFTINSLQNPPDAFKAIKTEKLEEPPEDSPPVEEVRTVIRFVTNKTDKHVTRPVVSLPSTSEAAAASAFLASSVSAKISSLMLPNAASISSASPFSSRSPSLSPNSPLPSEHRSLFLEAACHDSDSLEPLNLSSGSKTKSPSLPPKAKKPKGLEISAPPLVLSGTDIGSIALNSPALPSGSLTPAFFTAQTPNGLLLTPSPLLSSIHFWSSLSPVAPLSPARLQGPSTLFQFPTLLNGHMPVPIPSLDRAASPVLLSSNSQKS
# How it was run: as §1
# FEV = target: T7, FEV (Homo sapiens, UniProt Q99581 1-238)
# T7 sequence: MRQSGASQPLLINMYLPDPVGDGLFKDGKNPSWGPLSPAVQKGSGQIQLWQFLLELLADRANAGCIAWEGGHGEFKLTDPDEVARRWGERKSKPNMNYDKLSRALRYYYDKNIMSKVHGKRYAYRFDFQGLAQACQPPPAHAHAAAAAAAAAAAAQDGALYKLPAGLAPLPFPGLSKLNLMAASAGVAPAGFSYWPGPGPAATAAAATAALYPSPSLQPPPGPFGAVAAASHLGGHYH
# How it was run: as §1
# ETV5 = ETV5 (Homo sapiens, UniProt P41161 1-510)
# Sequence of ETV5 (P41161 whole entry): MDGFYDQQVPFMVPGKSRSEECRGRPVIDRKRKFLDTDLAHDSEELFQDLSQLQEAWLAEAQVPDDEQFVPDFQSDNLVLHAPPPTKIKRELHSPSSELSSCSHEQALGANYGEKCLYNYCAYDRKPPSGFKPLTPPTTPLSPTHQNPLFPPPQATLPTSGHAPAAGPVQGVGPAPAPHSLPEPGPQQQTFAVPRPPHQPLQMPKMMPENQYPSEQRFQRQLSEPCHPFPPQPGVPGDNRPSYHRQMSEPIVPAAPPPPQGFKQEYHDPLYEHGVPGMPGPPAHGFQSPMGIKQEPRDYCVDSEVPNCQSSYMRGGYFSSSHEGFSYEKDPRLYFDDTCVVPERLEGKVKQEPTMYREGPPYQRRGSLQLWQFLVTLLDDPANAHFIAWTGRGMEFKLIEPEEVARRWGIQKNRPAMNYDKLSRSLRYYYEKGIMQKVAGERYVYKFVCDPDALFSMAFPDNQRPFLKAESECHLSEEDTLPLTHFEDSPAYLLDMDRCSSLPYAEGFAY
# How it was run: as §1
# SPIC = target: T8, SPIC (Homo sapiens, UniProt Q8N5J4 1-248)
# T8 sequence: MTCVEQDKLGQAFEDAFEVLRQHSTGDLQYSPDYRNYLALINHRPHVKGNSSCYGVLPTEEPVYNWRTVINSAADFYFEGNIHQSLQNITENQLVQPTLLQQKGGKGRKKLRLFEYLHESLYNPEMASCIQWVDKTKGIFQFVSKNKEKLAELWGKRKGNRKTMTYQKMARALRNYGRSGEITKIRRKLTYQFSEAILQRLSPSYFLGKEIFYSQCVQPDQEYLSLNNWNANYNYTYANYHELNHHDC
# How it was run: as §1
# ELF4 = ELF4 (Homo sapiens, UniProt Q99607 1-663)
# Sequence of ELF4 (Q99607 whole entry): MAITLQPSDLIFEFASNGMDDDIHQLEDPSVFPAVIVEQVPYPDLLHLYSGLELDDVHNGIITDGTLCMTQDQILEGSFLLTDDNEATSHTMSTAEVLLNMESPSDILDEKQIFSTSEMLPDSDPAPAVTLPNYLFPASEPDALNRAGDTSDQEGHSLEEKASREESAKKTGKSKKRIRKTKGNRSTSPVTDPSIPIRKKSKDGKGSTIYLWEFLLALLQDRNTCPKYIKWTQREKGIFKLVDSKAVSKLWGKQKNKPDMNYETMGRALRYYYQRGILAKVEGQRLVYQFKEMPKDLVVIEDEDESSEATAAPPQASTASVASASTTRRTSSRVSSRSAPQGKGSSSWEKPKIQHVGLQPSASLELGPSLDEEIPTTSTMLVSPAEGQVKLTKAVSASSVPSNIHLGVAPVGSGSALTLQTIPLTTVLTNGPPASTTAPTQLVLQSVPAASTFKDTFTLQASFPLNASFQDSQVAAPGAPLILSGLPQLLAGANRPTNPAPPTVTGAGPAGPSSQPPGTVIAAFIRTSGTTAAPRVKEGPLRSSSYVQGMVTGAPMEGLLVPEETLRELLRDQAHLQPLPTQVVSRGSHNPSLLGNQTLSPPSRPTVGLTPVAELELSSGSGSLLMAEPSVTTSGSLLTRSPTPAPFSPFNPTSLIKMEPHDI
# How it was run: as §1
# ELK4 = target: T9, ELK4 (Homo sapiens, UniProt P28324-2 1-405)
# T9 sequence: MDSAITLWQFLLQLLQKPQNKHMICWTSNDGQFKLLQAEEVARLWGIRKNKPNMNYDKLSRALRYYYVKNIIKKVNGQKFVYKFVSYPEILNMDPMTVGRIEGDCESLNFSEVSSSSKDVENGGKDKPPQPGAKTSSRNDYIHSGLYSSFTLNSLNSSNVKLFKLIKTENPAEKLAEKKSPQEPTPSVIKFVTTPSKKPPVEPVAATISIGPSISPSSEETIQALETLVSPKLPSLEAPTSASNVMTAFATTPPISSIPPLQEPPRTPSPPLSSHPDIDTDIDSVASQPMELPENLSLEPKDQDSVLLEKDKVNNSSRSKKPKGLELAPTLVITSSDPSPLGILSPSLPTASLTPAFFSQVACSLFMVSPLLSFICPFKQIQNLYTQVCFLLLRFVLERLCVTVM
# How it was run: as §1
# ETV2 = target: T10, ETV2 (Homo sapiens, UniProt O00321 1-342)
# T10 sequence: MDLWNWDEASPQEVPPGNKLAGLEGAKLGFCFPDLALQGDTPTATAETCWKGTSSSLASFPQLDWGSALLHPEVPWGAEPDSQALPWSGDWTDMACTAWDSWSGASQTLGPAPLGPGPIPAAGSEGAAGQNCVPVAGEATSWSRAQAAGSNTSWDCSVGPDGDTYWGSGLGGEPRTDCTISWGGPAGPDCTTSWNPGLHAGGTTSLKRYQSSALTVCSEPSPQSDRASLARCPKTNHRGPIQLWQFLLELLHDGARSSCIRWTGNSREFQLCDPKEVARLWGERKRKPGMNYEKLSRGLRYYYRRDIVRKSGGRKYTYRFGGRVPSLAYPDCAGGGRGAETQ
# How it was run: as §1
# ELF3 = target: T11, ELF3 (Homo sapiens, UniProt P78545 1-371)
# T11 sequence: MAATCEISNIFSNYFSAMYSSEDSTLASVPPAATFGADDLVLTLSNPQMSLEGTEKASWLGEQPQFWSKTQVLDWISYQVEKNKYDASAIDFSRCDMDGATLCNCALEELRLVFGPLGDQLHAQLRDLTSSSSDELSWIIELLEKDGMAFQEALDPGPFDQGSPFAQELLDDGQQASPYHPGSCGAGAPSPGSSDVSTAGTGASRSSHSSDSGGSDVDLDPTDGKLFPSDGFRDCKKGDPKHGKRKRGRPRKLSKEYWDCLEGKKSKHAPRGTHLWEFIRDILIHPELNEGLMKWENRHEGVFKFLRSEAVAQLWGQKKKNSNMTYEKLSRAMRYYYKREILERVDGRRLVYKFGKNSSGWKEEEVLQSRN
# How it was run: as §1
# ETV1 = ETV1 (Homo sapiens, UniProt P50549 1-477)
# Sequence of ETV1 (P50549 whole entry): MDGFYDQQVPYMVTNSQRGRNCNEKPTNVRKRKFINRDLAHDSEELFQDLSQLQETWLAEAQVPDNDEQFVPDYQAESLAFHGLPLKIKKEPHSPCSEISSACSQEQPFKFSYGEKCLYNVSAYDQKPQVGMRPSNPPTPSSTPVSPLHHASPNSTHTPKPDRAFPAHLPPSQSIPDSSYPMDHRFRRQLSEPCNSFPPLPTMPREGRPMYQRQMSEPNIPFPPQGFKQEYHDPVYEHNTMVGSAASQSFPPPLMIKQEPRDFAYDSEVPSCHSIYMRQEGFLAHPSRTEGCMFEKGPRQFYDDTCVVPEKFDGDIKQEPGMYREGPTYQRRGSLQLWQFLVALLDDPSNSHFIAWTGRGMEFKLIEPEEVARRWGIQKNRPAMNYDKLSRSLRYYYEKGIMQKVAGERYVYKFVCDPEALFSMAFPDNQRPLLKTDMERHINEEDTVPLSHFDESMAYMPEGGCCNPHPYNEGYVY
# How it was run: as §1
sequence,measurement,setting,value
ACCAAC,binding signal,FLI1,"1.19 fold enrichment (6-mer frequency, TF over GST control)"
same,binding signal,ELK1,"1.36 fold enrichment (6-mer frequency, TF over GST control)"
same,binding signal,GABPA,"1.23 fold enrichment (6-mer frequency, TF over GST control)"
same,binding signal,ERG,"1.15 fold enrichment (6-mer frequency, TF over GST control)"
same,binding signal,ELF1,"1.24 fold enrichment (6-mer frequency, TF over GST control)"
same,binding signal,EHF,"1.18 fold enrichment (6-mer frequency, TF over GST control)"
same,binding signal,SPI1,"1.19 fold enrichment (6-mer frequency, TF over GST control)"
same,binding signal,SPIB,"1.12 fold enrichment (6-mer frequency, TF over GST control)"
same,binding signal,ELK3,"1.18 fold enrichment (6-mer frequency, TF over GST control)"
same,binding signal,FEV,"1.19 fold enrichment (6-mer frequency, TF over GST control)"
same,binding signal,ETV5,"1.22 fold enrichment (6-mer frequency, TF over GST control)"
same,binding signal,SPIC,"1.1 fold enrichment (6-mer frequency, TF over GST control)"
same,binding signal,ELF4,"1.25 fold enrichment (6-mer frequency, TF over GST control)"
same,binding signal,ELK4,"1.31 fold enrichment (6-mer frequency, TF over GST control)"
same,binding signal,ETV2,"1.25 fold enrichment (6-mer frequency, TF over GST control)"
same,binding signal,ELF3,"1.2 fold enrichment (6-mer frequency, TF over GST control)"
same,binding signal,ETV1,"1.16 fold enrichment (6-mer frequency, TF over GST control)"
